Laboratory results: PubChem BioAssay (Tox21)
Inconclusive results are not listed. Calls of active or inactive are those of the source. Unless noted, calls come from the whole dose curve; as a rule, active = well fitted curve in the direction sought with a large enough effect in the repeat runs; inconclusive = weak or mixed curves; inactive = no such curve, though single readings can be large; an effect the other way counts as inactive or inconclusive.

Assays:
[1] = qHTS assay to identify small molecule antagonists of the TGF-beta/Smad signaling pathway - cell viability counter screen (AID 1346824); note: nearly all actives have a fitted effect of over 50% in size
In short: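 SBE-bla HEK 293T cells were plated overnight at 37 C, then given compounds in DMSO plus TGF-beta1 (added as 0.25 ng/mL solution) for 5 hr. After the bla read, CellTiter-Glo was added to the same wells and luminescence read after 30 min at room temperature.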

[2] = qHTS assay to identify small molecule agonists of the TGF-beta/Smad signaling pathway - cell viability counter screen (AID 1346829); note: top concentration of the series differs between compounds; nearly all actives have a fitted effect of over 45% in size
In short: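 After overnight seating at 37 C and 5% CO2, reporter cells got compounds for 5 hr and FRET substrate for 2 hr; cell viability then came from CellTiter-Glo luminescence.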

[3] = qHTS assay to identify small molecule agonists of the TGF-beta/Smad signaling pathway (AID 1346859; active = well fitted activation curve with a large enough effect in the signal ratio in the repeat runs, not every such curve was filed as active; the % refers to the signal ratio; note: series mostly up to about 77 µM)
In short: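 SBE-bla HEK293T cells plated overnight, then compound exposure for 5 h at 37 C. Beta-lactamase reporter read with LiveBLAzer B/G FRET substrate after 2 h at room temperature, fluorescence at 405 nm excitation, 460/530 nm emission.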

[4] = target: Thyrotropin-releasing hormone receptor (Homo sapiens) (UniProt P34981); assay: qHTS assay to identify small molecule antagonists of the thyrotropin-releasing hormone receptor (TRHR) signaling pathway (AID 1346877; active = well fitted inhibition curve with a large enough effect in the repeat runs, not every such curve was filed as active; note: series mostly up to about 51 µM)
In short: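 Intracellular calcium fluorescence, read kinetically every second over 3 min, reports TRH-evoked signalling in HEK293 cells carrying TRHR. Test compounds were added 5 min ahead of a 1 nM TRH challenge.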

[5] = target: Thyrotropin-releasing hormone receptor (Homo sapiens) (UniProt P34981); assay: qHTS assay to identify small molecule agonists of the thyrotropin-releasing hormone receptor (TRHR) signaling pathway (AID 1346891; calls by dose curve; note: series mostly up to about 58 µM)
In short: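 HEK293 cells expressing TRHR plated 18 h at 37 C/5% CO2, calcium dye-loaded 2 h at 37 C, then compound added (agonist mode); kinetic calcium fluorescence read 3 min at 1 s intervals; 15 concentrations in triplicate.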

[6] = Human pregnane X receptor (PXR) small molecule agonists, qHTS cell viability counter screen (AID 1346977); note: nearly all actives have a fitted effect of over 50% in size
In short: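 PXR-Luc HepG2 cells (2,000/well, 5% charcoal-stripped FBS) preincubated 5 hr, then exposed to compounds 24 hr at 37 C. Viability read in the same wells by CellTiter-Fluor fluorescence, reagent added at 23 hr, 1 hr incubation.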

[7] = Caspase-3/7 induction in HepG2 cells by small molecules, qHTS assay (AID 1346978); note: nearly all actives have a fitted effect of over 15% in size
In short: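 Wild-type HepG2 cells (2,000/well) were settled 5 h at 37 C, 5% CO2, then exposed to compounds in DMSO for 17 h. Caspase-3/7 activity was read by luminescence 30 min after adding Caspase-Glo 3/7 reagent at room temperature.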

[8] = Caspase-3/7 induction in CHO-K1 cells by small molecules, qHTS cell viability counter screen (AID 1346979); note: nearly all actives have a fitted effect of over 35% in size
In short: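 Wild-type CHO-K1 cells (1,500/well) treated with compound after 5 h plating; after 16 h at 37C, viability read as CellTiter-Fluor fluorescence following 1 h reagent incubation, in the same wells as the caspase read.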

[9] = Caspase-3/7 induction in CHO-K1 cells by small molecules, qHTS assay (AID 1346980); note: nearly all actives have a fitted effect of over 15% in size
In short: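 Wild-type cells were seeded at 1,500 per well and settled 5 hr at 37 C, 5% CO2, then exposed to DMSO-dissolved compounds for 17 hr. Caspase-Glo 3/7 reagent was added, and luminescence was read after 30min at room temperature.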

[10] = Caspase-3/7 induction in HepG2 cells by small molecules, qHTS cell viability counter screen (AID 1346981); note: series mostly up to about 92 µM; nearly all actives have a fitted effect of over 30% in size
In short: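 HepG2, WT, 2,000 cells/well; 5 hr pre-incubation 37 C/5% CO2; compound pin-transferred from DMSO; 16 hr exposure; CellTiter-Fluor, 1 hr; fluorescence read.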

[11] = target: Nuclear receptor subfamily 1 group I member 2 (Homo sapiens) (UniProt O75469); assay: Human pregnane X receptor (PXR) small molecule agonists, qHTS assay (AID 1346982); note: nearly all actives have a fitted effect of over 35% in size
In short: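 Luciferase signal from ONE-Glo (30 min, room temperature) measured activation of hPXR-driven CYP3A4 reporter expression in PXR-Luc HepG2 cells treated with compounds for 24 hr at 37 C.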

[12] = target: Cytochrome P450 2D6 (Homo sapiens) (UniProt P10635); assay: Cytochrome P450 Family 2 Subfamily D Member 6 (CYP2D6) small molecule antagonists: luciferase reporter qHTS assay (AID 1671196); note: series mostly up to about 120 µM; nearly all actives have a fitted effect of over 50% in size
In short: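 Read-out is luminescence from luciferin formed by CYP2D6 turnover of a proluciferin substrate, recorded as relative luminescence units. Reactions ran 1 h at room temperature after NADPH regeneration solution was added.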

[13] = target: Cytochrome P450 2C19 (Homo sapiens) (UniProt P33261); assay: Cytochrome P450 Family 2 Subfamily C Member 19 (CYP2C19) small molecule antagonists: luciferase reporter qHTS assay (AID 1671197); note: series mostly up to about 120 µM; nearly all actives have a fitted effect of over 65% in size
In short: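 Inhibition of CYP2C19 was scored from loss of luminescence in a P450-Glo proluciferin substrate assay, NADPH-started and run 1 h at 37C, with ketoconazole as positive control.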

[14] = target: Cytochrome P450 2C9 (Homo sapiens) (UniProt P11712); assay: Cytochrome P450 Family 2 Subfamily C Member 9 (CYP2C9) small molecule antagonists: luciferase reporter qHTS assay (AID 1671198); note: nearly all actives have a fitted effect of over 50% in size; note: potency is the fitted concentration of half-maximal effect
In short: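 CYP2C9 activity was measured with a P450-Glo proluciferin substrate. Enzyme–substrate mix was held with compound for 10 min at room temperature, then NADPH regeneration solution was added for 1 h at 37C. Luciferin product was read as luminescence.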

[15] = target: Cytochrome P450 1A2 (Homo sapiens) (UniProt P05177); assay: Cytochrome P450 Family 1 Subfamily A Member 2 (CYP1A2) small molecule antagonists: luciferase reporter qHTS assay (AID 1671199)
In short: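 P450-Glo CYP1A2, 1536-well qHTS: enzyme/proluciferin substrate + cpd (DMSO), 10 min RT; NADPH regen, 1 h RT; detection reagent, 20 min; luminescence, RLU.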

[16] = target: Voltage-gated inwardly rectifying potassium channel KCNH2 (Homo sapiens) (UniProt Q12809); assay: Human Ether-a-go-go-Related Gene (hERG) channel small molecule antagonists: fluorescence cell-based qHTS assay (AID 1671200)
In short: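 hERG-U2OS cells plated overnight at 37 C, loaded with FluxOR II dye 1 h at RT in dark; after 10 min, thallium stimulus added. Fluorescence (480/540 nm) read kinetically for 2 min at 1 s intervals.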

[17] = target: Cytochrome P450 3A4 (Homo sapiens) (UniProt P08684); assay: Cytochrome P450 Family 3 Subfamily A Member 4 (CYP3A4) small molecule antagonists: luciferase reporter qHTS assay (AID 1671201)
In short: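 P450-Glo CYP3A4 luminescent assay: compounds preincubated 10 min at room temperature with enzyme and proluciferin substrate, NADPH regeneration added, 1 h room-temperature reaction, stopped with luciferin detection reagent; luminescence read after 20 min. Ketoconazole positive control.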

[18] = target: Nuclear receptor subfamily 1 group I member 2 (Homo sapiens) (UniProt O75469); assay: CYP3A4 induction through human pregnane X receptor (PXR) by small molecules, qHTS assay (AID 1346984); note: nearly all actives have a fitted effect of over 40% in size
In short: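 Luminescence readout: luciferase signal after One-Glo (30 min, room temperature), following 3 h at 37C with 3uM final Luciferin-IPA P450 substrate. Cells were DPX-2 (HepG2, PXR/CYP3A4-luc co-transfected) dosed for 24 h.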

[19] = target: Nuclear receptor subfamily 1 group I member 2 (Homo sapiens) (UniProt O75469); assay: Human pregnane X receptor (PXR) activation by small molecules, qHTS assay (AID 1346985); note: nearly all actives have a fitted effect of over 40% in size
In short: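 DPX-2 cells (HepG2 co-transfected with a PXR response element and a CYP3A4-promoter luciferase construct) were seeded at 2,000 per well, rested 5 hr at 37C, then exposed to DMSO-dissolved compounds for 24 hr. Activation was read as luciferase luminescence.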

Measured: Potency

Cytochrome P450 2C9 (Homo sapiens), sequence (P11712 whole entry, looked up): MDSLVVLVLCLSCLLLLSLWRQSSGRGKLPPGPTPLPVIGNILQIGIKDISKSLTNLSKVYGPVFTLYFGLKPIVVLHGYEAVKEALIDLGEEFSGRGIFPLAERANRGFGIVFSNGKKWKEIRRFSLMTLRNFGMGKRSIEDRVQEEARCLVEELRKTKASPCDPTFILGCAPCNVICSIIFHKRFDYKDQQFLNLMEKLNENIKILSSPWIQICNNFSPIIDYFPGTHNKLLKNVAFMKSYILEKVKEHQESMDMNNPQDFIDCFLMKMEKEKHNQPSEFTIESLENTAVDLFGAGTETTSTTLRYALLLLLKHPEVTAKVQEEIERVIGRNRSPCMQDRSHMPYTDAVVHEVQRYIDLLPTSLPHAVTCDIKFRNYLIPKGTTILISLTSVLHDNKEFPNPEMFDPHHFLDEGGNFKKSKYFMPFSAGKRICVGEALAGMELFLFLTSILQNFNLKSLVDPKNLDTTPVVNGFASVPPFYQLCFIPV
Cytochrome P450 3A4 (Homo sapiens), sequence (P08684 whole entry, looked up): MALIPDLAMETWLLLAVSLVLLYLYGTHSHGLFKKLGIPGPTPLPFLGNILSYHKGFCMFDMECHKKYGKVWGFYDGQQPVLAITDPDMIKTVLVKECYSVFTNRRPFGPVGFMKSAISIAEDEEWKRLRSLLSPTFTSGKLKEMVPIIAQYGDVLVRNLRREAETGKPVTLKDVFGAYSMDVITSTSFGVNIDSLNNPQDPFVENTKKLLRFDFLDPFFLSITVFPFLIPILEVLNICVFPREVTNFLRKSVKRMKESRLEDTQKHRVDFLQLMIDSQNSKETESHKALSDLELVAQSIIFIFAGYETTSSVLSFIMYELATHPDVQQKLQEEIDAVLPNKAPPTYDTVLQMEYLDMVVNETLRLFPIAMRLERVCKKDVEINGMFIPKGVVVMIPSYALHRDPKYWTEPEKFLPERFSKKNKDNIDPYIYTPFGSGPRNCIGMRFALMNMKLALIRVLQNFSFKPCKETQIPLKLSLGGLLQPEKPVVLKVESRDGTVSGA
Voltage-gated inwardly rectifying potassium channel KCNH2 (Homo sapiens), sequence (Q12809 whole entry, looked up): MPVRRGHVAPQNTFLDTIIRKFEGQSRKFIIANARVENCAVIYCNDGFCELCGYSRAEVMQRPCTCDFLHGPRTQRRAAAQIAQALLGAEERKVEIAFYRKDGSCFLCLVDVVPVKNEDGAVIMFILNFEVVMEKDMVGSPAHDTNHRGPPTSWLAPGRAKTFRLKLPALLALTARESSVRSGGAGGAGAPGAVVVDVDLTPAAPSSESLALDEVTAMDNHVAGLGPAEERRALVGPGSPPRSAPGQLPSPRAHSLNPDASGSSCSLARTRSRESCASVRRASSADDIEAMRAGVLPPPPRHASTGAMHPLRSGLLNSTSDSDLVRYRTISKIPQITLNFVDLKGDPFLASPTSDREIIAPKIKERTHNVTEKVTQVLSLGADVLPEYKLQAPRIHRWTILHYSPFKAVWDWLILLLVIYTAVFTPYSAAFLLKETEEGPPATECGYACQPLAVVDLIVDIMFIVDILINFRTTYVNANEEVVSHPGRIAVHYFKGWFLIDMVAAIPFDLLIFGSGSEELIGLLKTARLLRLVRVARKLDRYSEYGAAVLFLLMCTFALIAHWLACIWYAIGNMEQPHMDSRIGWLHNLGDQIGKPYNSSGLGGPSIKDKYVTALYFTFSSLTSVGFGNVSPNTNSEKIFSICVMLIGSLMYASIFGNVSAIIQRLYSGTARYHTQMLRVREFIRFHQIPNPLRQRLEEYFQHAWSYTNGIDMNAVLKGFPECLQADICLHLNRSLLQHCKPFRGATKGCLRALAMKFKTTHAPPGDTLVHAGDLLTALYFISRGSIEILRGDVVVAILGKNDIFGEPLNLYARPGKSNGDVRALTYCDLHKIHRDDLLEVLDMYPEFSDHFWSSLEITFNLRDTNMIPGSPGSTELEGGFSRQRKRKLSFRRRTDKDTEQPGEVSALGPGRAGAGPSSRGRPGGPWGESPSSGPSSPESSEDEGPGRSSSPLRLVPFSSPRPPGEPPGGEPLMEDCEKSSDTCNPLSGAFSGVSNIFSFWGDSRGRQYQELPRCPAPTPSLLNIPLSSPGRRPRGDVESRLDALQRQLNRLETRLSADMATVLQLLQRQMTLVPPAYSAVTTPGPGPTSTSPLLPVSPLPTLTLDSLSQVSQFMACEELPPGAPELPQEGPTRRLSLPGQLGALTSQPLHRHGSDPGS
Nuclear receptor subfamily 1 group I member 2 (Homo sapiens), sequence (O75469 whole entry, looked up): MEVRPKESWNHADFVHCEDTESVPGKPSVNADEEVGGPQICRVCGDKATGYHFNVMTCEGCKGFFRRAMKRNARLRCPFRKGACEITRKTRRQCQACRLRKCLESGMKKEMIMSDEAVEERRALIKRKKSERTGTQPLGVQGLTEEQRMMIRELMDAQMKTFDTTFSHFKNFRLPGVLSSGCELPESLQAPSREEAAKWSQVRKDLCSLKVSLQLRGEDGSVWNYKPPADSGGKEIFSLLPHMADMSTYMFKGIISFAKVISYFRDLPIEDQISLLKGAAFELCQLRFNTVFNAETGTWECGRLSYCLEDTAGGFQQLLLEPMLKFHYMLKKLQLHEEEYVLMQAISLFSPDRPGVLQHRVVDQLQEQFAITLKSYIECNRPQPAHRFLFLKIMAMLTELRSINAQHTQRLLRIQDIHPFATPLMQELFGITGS
Cytochrome P450 2C19 (Homo sapiens), sequence (P33261 whole entry, looked up): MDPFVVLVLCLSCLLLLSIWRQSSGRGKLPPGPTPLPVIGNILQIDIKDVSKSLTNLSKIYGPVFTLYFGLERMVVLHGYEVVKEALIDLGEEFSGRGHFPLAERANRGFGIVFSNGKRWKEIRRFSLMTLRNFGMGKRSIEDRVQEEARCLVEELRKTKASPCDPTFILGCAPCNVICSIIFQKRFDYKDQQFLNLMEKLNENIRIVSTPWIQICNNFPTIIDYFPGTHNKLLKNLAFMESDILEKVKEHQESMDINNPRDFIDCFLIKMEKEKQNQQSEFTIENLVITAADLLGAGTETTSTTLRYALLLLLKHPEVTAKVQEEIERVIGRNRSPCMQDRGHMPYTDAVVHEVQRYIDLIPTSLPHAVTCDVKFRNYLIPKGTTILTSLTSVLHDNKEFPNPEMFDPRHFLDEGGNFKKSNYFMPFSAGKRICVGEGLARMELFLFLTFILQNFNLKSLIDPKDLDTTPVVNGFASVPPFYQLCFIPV
Cytochrome P450 1A2 (Homo sapiens), sequence (P05177 whole entry, looked up): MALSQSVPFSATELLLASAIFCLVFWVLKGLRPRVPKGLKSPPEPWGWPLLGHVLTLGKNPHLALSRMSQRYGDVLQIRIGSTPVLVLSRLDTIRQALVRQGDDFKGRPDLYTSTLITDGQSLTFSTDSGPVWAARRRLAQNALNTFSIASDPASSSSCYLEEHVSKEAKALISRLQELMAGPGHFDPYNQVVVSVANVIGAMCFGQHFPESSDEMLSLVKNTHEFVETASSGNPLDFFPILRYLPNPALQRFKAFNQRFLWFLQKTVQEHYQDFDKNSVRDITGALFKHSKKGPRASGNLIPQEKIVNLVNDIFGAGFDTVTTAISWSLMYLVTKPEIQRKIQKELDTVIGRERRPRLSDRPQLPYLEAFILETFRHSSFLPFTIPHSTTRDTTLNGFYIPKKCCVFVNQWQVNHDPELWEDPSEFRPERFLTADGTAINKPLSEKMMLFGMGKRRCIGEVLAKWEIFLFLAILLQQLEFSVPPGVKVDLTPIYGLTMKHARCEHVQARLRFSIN
Thyrotropin-releasing hormone receptor (Homo sapiens), sequence (P34981 whole entry, looked up): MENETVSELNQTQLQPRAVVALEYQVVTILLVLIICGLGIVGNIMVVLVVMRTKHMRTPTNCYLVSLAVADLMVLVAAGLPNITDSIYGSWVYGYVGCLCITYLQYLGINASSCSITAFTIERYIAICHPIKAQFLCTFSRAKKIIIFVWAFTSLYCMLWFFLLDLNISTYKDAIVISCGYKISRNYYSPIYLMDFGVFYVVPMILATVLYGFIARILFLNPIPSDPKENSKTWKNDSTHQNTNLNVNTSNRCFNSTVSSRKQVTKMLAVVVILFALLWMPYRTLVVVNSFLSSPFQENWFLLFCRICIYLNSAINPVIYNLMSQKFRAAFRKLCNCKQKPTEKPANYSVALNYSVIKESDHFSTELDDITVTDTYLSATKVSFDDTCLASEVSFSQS
Cytochrome P450 2D6 (Homo sapiens), sequence (P10635 whole entry, looked up): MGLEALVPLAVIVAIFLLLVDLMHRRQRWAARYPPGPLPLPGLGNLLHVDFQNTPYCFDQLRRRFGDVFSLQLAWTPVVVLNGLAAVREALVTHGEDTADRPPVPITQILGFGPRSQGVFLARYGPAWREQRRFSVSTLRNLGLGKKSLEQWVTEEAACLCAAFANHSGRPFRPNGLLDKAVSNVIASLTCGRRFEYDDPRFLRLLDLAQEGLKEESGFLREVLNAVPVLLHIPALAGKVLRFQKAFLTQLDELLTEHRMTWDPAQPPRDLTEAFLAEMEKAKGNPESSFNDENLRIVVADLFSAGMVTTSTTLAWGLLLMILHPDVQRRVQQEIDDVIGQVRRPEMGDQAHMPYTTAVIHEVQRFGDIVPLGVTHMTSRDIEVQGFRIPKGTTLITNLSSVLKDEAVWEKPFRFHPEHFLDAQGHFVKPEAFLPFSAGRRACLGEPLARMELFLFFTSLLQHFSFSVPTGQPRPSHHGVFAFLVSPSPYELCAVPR

CSc1cnccn1
inactive: [1] | [2] | [3] | [4] | [5] | [6] | [7] | [8] | [9] | [10] | [11] | [12] | [13] | [14] | [15] | [16] | [17]

CN1CCOC(c2ccccc2)c2ccccc2C1 (stereo not given)
inactive: [1] | [2] | [3] | [4] | [5] | [6] | [7] | [8] | [9] | [10]

CC(=O)CC(=O)Nc1ccc(C)cc1C
active: [14] 31.7 µM
inactive: [1] | [2] | [3] | [4] | [5] | [6] | [7] | [8] | [9] | [10] | [11] | [12] | [16]

Fc1ccccc1
inactive: [1] | [2] | [3] | [4] | [5] | [6] | [7] | [8] | [9] | [10] | [11] | [12] | [13] | [14] | [17]

CC1OCCC1=O (stereo not given)
inactive: [1] | [2] | [3] | [4] | [5] | [6] | [7] | [8] | [9] | [10] | [11] | [12] | [13] | [14] | [15] | [16]

COC(=O)CCCCC(CCSS/C(CCO)=C(\C)N(C=O)Cc1cnc(C)nc1N)SC(C)=O (stereo not given)
inactive: [1] | [2] | [3] | [4] | [5] | [6] | [7] | [8] | [9] | [10] | [11] | [12] | [14] | [15] | [16]

CN(C)CCCO[C@@H]1[C@H]2OC(C)(C)O[C@H]2O[C@@H]1C(O)CO (stereo not given in full)
inactive: [1] | [2] | [3] | [4] | [5] | [6] | [7] | [8] | [9] | [10] | [11] | [18] | [19] | [12] | [13] | [14] | [15] | [16]

O=[N+]([O-])c1c(Cl)cc(Cl)cc1Cl
inactive: [1] | [2] | [3] | [4] | [5] | [6] | [7] | [8] | [9] | [10] | [11] | [12] | [13] | [14] | [17]

OCCN1CCOCC1
inactive: [1] | [2] | [3] | [4] | [5] | [6] | [7] | [8] | [9] | [10] | [11] | [13] | [14] | [15] | [16]

COC(=O)c1cc(Cl)cc(Cl)c1
inactive: [1] | [2] | [3] | [4] | [5] | [6] | [7] | [8] | [9] | [10] | [11] | [12] | [13] | [14] | [16] | [17]

OCC1(CO)COCOC1
inactive: [1] | [2] | [3] | [4] | [5] | [6] | [7] | [8] | [9] | [10] | [11] | [12] | [13] | [14] | [16] | [17]

CC1=C(O)C(=O)C(C)O1 (stereo not given)
inactive: [1] | [2] | [3] | [4] | [5] | [6] | [7] | [8] | [9] | [10] | [11] | [12] | [14] | [16] | [17]

CC(C)=CCC/C(C)=C/COC=O
inactive: [1] | [2] | [3] | [4] | [5] | [6] | [7] | [8] | [9] | [10] | [11] | [12] | [13] | [14]

CC12CCC(C1)C(C)(C)C2O (stereo not given)
inactive: [1] | [2] | [3] | [4] | [5] | [6] | [7] | [8] | [9] | [10] | [11] | [12] | [13] | [14] | [16] | [17]

Cc1ccc(C(=O)O)cc1[N+](=O)[O-]
inactive: [1] | [2] | [3] | [4] | [5] | [6] | [7] | [8] | [9] | [10] | [11] | [12] | [13] | [14] | [17]

CCC[C@@H]1C[C@@H](C(=O)N[C@@H]([C@H]2O[C@H](SC)[C@H](O)[C@@H](O)[C@H]2O)[C@@H](C)O)N(C)C1
inactive: [1] | [2] | [3] | [4] | [5] | [6] | [7] | [8] | [9] | [10] | [11] | [18] | [19] | [12] | [13] | [14] | [16] | [17]
